We go through 13 compounds from PubChem BioAssay (NCATS).

Results filed as inconclusive are left out. Where a call stands in place of a potency, no number is given. Active and inactive are the calls of the source. Calls follow the shape of the dose curve; as a rule, active = well fitted inhibition curve with a large enough effect; inconclusive = small, poorly fitted or top-dose-only effect; inactive = flat fitted curve, though single readings scatter. Where a SMILES comes first, the peptide text is derived from it. Bridges are numbered along the chain shown (N, C = ends). [ ]: non-standard residue; d: D form. The star is where a group is joined. X2 = CC[C@H](C)CCCCC(=O)*; Dab = NCC[C@H](N)C(=O)O

Sequence of Voltage-gated inwardly rectifying potassium channel KCNH2 (Homo sapiens) (Q12809 whole entry, looked up): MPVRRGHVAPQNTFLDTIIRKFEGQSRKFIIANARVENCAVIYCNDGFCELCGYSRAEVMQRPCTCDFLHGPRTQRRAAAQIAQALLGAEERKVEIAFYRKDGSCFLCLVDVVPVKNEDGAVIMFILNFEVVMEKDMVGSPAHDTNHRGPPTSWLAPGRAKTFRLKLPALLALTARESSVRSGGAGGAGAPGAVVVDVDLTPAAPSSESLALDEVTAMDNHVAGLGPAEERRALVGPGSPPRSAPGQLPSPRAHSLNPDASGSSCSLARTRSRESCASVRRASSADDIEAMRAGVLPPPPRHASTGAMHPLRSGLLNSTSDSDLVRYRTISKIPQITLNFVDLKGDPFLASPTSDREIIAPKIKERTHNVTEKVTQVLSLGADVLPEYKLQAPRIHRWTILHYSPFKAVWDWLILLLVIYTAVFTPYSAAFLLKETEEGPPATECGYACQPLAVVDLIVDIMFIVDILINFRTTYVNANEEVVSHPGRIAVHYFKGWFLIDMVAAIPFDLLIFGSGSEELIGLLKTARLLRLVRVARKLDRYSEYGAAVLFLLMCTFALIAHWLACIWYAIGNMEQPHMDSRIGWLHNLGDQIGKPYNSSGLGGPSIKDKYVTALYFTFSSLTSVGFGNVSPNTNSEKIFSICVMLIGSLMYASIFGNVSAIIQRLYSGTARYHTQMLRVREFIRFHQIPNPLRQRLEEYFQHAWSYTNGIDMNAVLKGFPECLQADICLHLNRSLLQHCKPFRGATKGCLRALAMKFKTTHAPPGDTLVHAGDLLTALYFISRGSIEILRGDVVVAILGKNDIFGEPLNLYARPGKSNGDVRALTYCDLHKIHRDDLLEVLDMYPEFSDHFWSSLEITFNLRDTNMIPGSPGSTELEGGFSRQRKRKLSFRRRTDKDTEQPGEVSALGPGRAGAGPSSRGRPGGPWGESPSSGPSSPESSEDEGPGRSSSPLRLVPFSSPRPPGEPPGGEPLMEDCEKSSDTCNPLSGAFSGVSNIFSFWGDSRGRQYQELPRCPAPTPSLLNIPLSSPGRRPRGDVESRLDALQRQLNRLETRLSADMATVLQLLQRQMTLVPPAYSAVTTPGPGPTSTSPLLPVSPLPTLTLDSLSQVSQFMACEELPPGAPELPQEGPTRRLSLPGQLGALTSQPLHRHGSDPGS

This experiment has as its target Voltage-gated inwardly rectifying potassium channel KCNH2 (Homo sapiens) (UniProt Q12809). The experiment in a line: qHTS Assay for Small Molecule Inhibitors of the Human hERG Channel Activity (AID 588834).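 Also: top concentration of the series differs between compounds; lower thallium flux fluorescence means stronger hERG block; nearly all actives have a fitted effect of over 50% in size.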 The note with it: U2OS BacMam hERG, FluxOR thallium flux fluorescence; series mostly up to 46.1 µM. The procedure, abridged:
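U2OS cells BacMam-transduced with hERG, 2000 cells/well, compound ~10 min at 37 °C before stimulation buffer. FluxOR thallium flux fluorescence read kinetically on FDSS; decrease indicates block; AC50 from Hill fits.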
`CC[C@H](C)CCCCC(=O)N[C@@H](CCN)C(=O)N[C@H](C(=O)N[C@@H](CCN)C(=O)N[C@H]1CCNC(=O)[C@@H]([C@H](C)O)NC(=O)[C@H](CCN)NC(=O)[C@H](CCN)NC(=O)[C@H](CC(C)C)NC(=O)[C@@H](CC(C)C)NC(=O)[C@H](CCN)NC1=O)[C@@H](C)O` (X2-[Dab]T[Dab][Dab][Dab][dL]L[Dab][Dab][dT]; lactam 4-C): the Potency result was “inactive”.

For the compound `O=C(O)[C@@H]1C[C@H](CP(=O)(O)O)CCN1`, the Potency entry was “inactive”.

`CC1(C)S[C@@H]2[C@H](N3C(=O)C(c4ccccc4)NC3(C)C)C(=O)N2[C@H]1C(=O)O` (stereo partly drawn): the Potency entry is “inactive”.

As to `COc1c(O[C@@H]2O[C@H](CO)[C@@H](O)[C@H](O)[C@H]2O)cc2c(c1OC)-c1ccc(SC)c(=O)cc1[C@@H](NC(C)=O)CC2`, the Potency entry is “inactive”.

As to `CC[C@H](C)[C@@H]1NC(=O)[C@H](Cc2ccc(O)cc2)NC(=O)[C@@H](N)CSSC[C@@H](C(=O)N2CCC[C@H]2C(=O)N[C@@H](CC(C)C)C(=O)NCC(N)=O)NC(=O)[C@H](CC(N)=O)NC(=O)[C@H](CCC(N)=O)NC1=O`, the Potency entry is “inactive”.

In the case of `C=C1CC[C@H](O)CC1=C/C=C1\CCC[C@]2(C)[C@@H]([C@H](C)CC[C@@H](O)C(C)(C)O)CC[C@@H]12`, the Potency result is “inactive”.

Consider `CC(C)CCC[C@@H](C)[C@H]1CC(=O)C2=C3CC[C@H]4C[C@@H](O)CC[C@]4(C)[C@H]3CC[C@@]21C`, for which the Potency result was “inactive”.

Turning to `CO/N=C(\C(=O)N[C@@H]1C(=O)N2C(C(=O)O)=C(CSC(=O)c3ccco3)CS[C@H]12)c1csc(N)n1`, the Potency result is “inactive”.

As for `O=C[C@H](O)[C@@H](O)[C@@H](O)[C@H](O)CO`, the Potency entry was “inactive”.

Take `CC(C)C[C@@H](NC(=O)[C@@H](O)[C@H](N)Cc1ccccc1)C(=O)O`: the Potency result was “inactive”.

For `CC(=O)OCC1=C(C(=O)O)N2C(=O)[C@@H](NC(=O)Cc3ccccc3)[C@H]2SC1`, the Potency entry was “inactive”.

For `C[C@H]1[C@@H](OC(=O)CCC(=O)O)O[C@@H]2OC3(C)CC[C@H]4[C@H](C)CC[C@@H]1[C@@]24OO3`, the Potency result is “inactive”.

As for `COc1ccc([C@@H]2CC(=O)c3c(O)cc(O[C@@H]4O[C@H](CO[C@@H]5O[C@@H](C)[C@H](O)[C@@H](O)[C@H]5O)[C@@H](O)[C@H](O)[C@H]4O)cc3O2)cc1O`, the Potency result was “inactive”.
